In PubChem BioAssay (Tox21) one finds Potency, activity change, positive = activation and outcome data, which are given here for nine molecules.

The target in assay [1] is Luciferin 4-monooxygenase (Photinus pyralis) (UniProt P08659). As to the kind of experiment: qHTS assay to identify small molecule inhibitors of firefly luciferase (AID 1224835). Also: nearly all actives have a fitted effect of over 25% in size. The gist of the method: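 Inhibition of purified Photinus luciferase is measured by luminescence. Substrate levels (D-luciferin, ATP) sit at their KM values. Each compound is tested in a concentration series.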
(In general: Quantitative high-throughput screening tests each substance at several concentrations.)

A short description of assay [2]: qHTS assay to identify small molecule agonists of the constitutive androstane receptor (CAR) signaling pathway - cell viability counter screen (AID 1224836). Also: nearly all actives have a fitted effect of over 45% in size. Also: potency is read from the fitted curve at half-maximal effect. A digest of the protocol: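 Multiplexed viability check: HepG2-CYP2B6-hCAR cells, 15-point compound dosing, 0.75 uM PK11195 final, 23 h at 37 C, CellTiter-Fluor fluorescence.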
Assay [3] is described as follows: qHTS assay to identify small molecule antagonists of the constitutive androstane receptor (CAR) signaling pathway - cell viability counter screen (AID 1224837). Also: nearly all actives have a fitted effect of over 45% in size. Also: potency is read from the fitted curve at half-maximal effect. A digest of the protocol:
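Counter screen run in HepG2-CYP2B6-hCAR cells: 4 hr settle, compound titration (15 concentrations) with 50 nM CITCO, 23 hr at 37 C/5% CO2, CellTiter-Fluor fluorescence.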

The target of assay [4] is Nuclear receptor subfamily 1 group I member 3 (Homo sapiens) (UniProt Q14994). As to the kind of experiment: qHTS assay to identify small molecule antagonists of the constitutive androstane receptor (CAR) signaling pathway (AID 1224838).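 Also: HepG2 cells stably expressing hCAR with CYP2B6 luciferase reporter stimulated by CITCO; nearly all actives have a fitted effect of over 40% in size.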 Also: potency is read from the fitted curve at half-maximal effect. A digest of the protocol: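 Cell line: HepG2 double-stable for hCAR and CYP2B6-2.2kb reporter. Agonist: CITCO, 50 nM final. Compounds: 15 concentrations, 24 h, 37 C. Detection: ONE-Glo luminescence.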

Assay [5] shares this target. In words: qHTS assay to identify small molecule agonists of the constitutive androstane receptor (CAR) signaling pathway (AID 1224839).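 Also: HepG2 cells stably carrying human CAR and a CYP2B6 luciferase reporter; nearly all actives have a fitted effect of over 15% in size.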 A digest of the protocol: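 Using human hepatoma HepG2 cells engineered with hCAR and a CYP2B6-2.2kb reporter, 15-concentration compound series were incubated 24 h alongside PK11195 at 0.75 uM final, with luminescence quantified afterwards.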

Assay [6] can be described thus: qHTS assay to identify small molecule agonists of the estrogen related receptor signaling pathway with the pleiotropic PPARgamma coactivator (PGC) from Tox21 10K library (AID 1224842). Also: nearly all actives have a fitted effect of over 15% in size. The gist of the method:
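Luminescence from One-Glo (30 min, room temperature) measured after PGC/ERR cells had 18 h at 37 C with pinned compound (23 nL in DMSO). Cells had been seeded at 2,000 per well and pre-incubated 6 h.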

Assay [7] deals with Thyrotropin receptor (Homo sapiens) (UniProt P16473). In words: qHTS assay to identify small molecule agonists of the thyroid stimulating hormone receptor (TSHR) signaling pathway (AID 1224843; calls by dose curve; also: nearly all actives have a fitted effect of over 45% in size). The gist of the method: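 HEK293 cells stably bearing the thyrotropin receptor were plated at 800 cells/well and challenged with compound (30 min, RT). Accumulated cAMP was quantified via cAMP-d2 competing for cryptate-tagged antibody.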

Assay [8] is described as follows: qHTS assay to identify small molecule agonists of the hypoxia (HIF-1) signaling pathway - cell viability counter screen (AID 1224844; calls by dose curve; also: nearly all actives have a fitted effect of over 50% in size; also: potency is read from the fitted curve at half-maximal effect). The gist of the method:
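Cells (HRE-bla ME-180, 2,000 per well) sat 5 hrs at 37C, got compound for 17 hrs, were read for CCF4-AM FRET, and were finally lysed with CellTiter-Glo for a 30 min room-temperature luminescence read.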

Assay [9] is described as follows: qHTS assay to identify small molecule agonists of H2AX - cell viability counter screen (AID 1224847; calls by dose curve; also: nearly all actives have a fitted effect of over 30% in size; also: potency is read from the fitted curve at half-maximal effect). A digest of the protocol: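 After overnight plating of 1000 CHO-K1 cells per well, a 15-concentration compound series was applied for 3 hr at 37C. Luminescence from CellTiter-Glo, read following 30 min at room temperature, reflected cell viability.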
The nature of assay [10]: qHTS assay to identify small molecule antagonists of the estrogen related receptor (ERR) signaling pathway from Tox21 library (AID 1224848). Also: nearly all actives have a fitted effect of over 50% in size. Also: potency is read from the fitted curve at half-maximal effect. A digest of the protocol:
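Reading was by luminescence 30 min after ONE-Glo addition. Before that, ERR cells at 2,000 per well had rested 6 h at 37 C/5% CO2 and then received pin-tooled compounds in DMSO for 18 h at 37 C.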

Assay [11] in a line: qHTS assay to identify small molecule agonists of the estrogen related receptor (ERR) signaling pathway from Tox21 library (AID 1224849; calls by dose curve; also: nearly all actives have a fitted effect of over 15% in size). Conditions: ERR reporter cell line, ONE-Glo luciferase, 18 h; at 92.4 µM (top of the series) unless noted. The gist of the method: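 Screening used an NTP-provided ERR luciferase cell line. Compounds in DMSO were added 6 h after seeding and left 18 h at 37 C before a 30 min ONE-Glo step and luminescence reading.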

A short description of assay [12]: qHTS RealTime-Glo MT Cell Viability Assay in HepG2 cells - 24 hour (AID 1224867). Also: nearly all actives have a fitted effect of over 50% in size. Also: potency is read from the fitted curve at half-maximal effect. The gist of the method:
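qHTS, HepG2, 600 cells/well, RealTime-Glo (NanoLuc + prosubstrate) added with cells; 5 h preincubation; DMSO compound addition; 37 C; luminescence at 0/8/16/24/32/40 h.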

Assay [13] in a line: qHTS RealTime-Glo MT Cell Viability Assay in HEK293 cells - 32 hour (AID 1224868). Also: nearly all actives have a fitted effect of over 50% in size. Also: potency is read from the fitted curve at half-maximal effect. The gist of the method:
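Assay medium contained NanoLuc luciferase plus cell-permeant prosubstrate, added with HEK293 cells at 600 cells/well. After 5 h at 37 C/5% CO2 compounds were added; plates stayed at 37 C for 40 h with serial luminescence reads.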

The nature of assay [14]: qHTS RealTime-Glo MT Cell Viability Assay in HepG2 cells - 40 hour (AID 1224870). Also: nearly all actives have a fitted effect of over 50% in size. Also: potency is read from the fitted curve at half-maximal effect. A digest of the protocol:
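Real-time viability: cells seeded at 600 per well together with NanoLuc and cell-permeant prosubstrate, compounds added after 5 h incubation. Luminescence tracked at 0, 8, 16, 24, 32 and 40 h of exposure.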

Assay [15] in a line: A CellTox Green Cytotoxicity Assay to monitor cytotoxicity in HEK293 cells - 40 hour (AID 1224871). Also: nearly all actives have a fitted effect of over 45% in size. Also: potency is read from the fitted curve at half-maximal effect. The gist of the method:
(§1)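 Fluorescence intensity, read at 0, 8, 16, 24, 32 and 40 h of compound treatment, reflected dye binding to DNA of dead HEK293 cells; compounds (23 nL, DMSO) were added 5 h after plating cells with reagent.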

The nature of assay [16]: qHTS assay to identify small molecule antagonists of the estrogen related receptor signaling pathway with the pleiotropic PPARgamma coactivator (PGC) from Tox21 10K library - cell viability counter screen (AID 1224840; active = well fitted cell-killing curve with a large enough effect in the repeat runs, not every such curve was filed as active; also: nearly all actives have a fitted effect of over 40% in size). The gist of the method: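 Following seeding of 2,000 PGC/ERR cells/well and 6 hours' incubation, test compounds were delivered in DMSO. The plates then sat 17.5 hours at 37 C before a fluorogenic live-cell protease reagent (CellTiter-Fluor) was read after 30 min.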

The nature of assay [17]: qHTS assay to identify small molecule antagonists of the estrogen related receptor signaling pathway with the pleiotropic PPARgamma coactivator (PGC) from Tox21 10K library (AID 1224841; call rule not given here; also: potency is read from the fitted curve at half-maximal effect). A digest of the protocol: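 qHTS antagonist format: PGC/ERR cells, 2k/well, compound in DMSO by pin transfer after 6 h attachment, 18 h treatment at 37 C, One-Glo luminescence read at 30 min.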

Assay [18] in a line: qHTS assay to identify small molecule agonists of H2AX (AID 1224845; active = well fitted activation curve with a large enough effect in the signal ratio in the repeat runs, not every such curve was filed as active; the % refers to the signal ratio). A digest of the protocol:
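Phospho-H2AX Ser139 measured by HTRF (ex 320 nm; em 665 and 620 nm) after 24 hr antibody incubation. Compounds, 15 concentrations, 0.76% DMSO, were applied to CHO-K1 cells for 3hr at 37C before lysis.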

Assay [19] in a line: qHTS assay to identify small molecule agonists of the hypoxia (HIF-1) signaling pathway (AID 1224846; active = well fitted activation curve with a large enough effect in the signal ratio in the repeat runs, not every such curve was filed as active; the % refers to the signal ratio). A digest of the protocol:
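A low-serum medium (0.5% dialyzed FBS) holding 2,000 HRE-bla ME-180 cells per well is preincubated for 5 hrs, dosed with compounds by pintool, and kept a further 17 hrs at 37C, 5% CO2 before CCF4-AM FRET detection of beta-lactamase.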

Assay [20] in a line: A CellTox Green Cytotoxicity Assay to monitor cytotoxicity in HEK293 cells - 0 hour (AID 1224869). Also: nearly all actives have a fitted effect of over 50% in size. A digest of the protocol:
as §1

Structures are written as SMILES. Unmarked numbers belong to inactive results. Results filed as inconclusive are left out. The source made the active and inactive calls. Unless noted, calls follow the shape of the dose curve; as a rule, active = well fitted curve in the direction sought with a large enough effect in the repeat runs; inconclusive = weak or mixed curves; inactive = no such curve, though single readings can be large; an effect the other way counts as inactive or inconclusive.
% is scaled to controls: 0 for no effect and ±100 for the full control effect.

Chain of Thyrotropin receptor (Homo sapiens) (P16473 whole entry, looked up): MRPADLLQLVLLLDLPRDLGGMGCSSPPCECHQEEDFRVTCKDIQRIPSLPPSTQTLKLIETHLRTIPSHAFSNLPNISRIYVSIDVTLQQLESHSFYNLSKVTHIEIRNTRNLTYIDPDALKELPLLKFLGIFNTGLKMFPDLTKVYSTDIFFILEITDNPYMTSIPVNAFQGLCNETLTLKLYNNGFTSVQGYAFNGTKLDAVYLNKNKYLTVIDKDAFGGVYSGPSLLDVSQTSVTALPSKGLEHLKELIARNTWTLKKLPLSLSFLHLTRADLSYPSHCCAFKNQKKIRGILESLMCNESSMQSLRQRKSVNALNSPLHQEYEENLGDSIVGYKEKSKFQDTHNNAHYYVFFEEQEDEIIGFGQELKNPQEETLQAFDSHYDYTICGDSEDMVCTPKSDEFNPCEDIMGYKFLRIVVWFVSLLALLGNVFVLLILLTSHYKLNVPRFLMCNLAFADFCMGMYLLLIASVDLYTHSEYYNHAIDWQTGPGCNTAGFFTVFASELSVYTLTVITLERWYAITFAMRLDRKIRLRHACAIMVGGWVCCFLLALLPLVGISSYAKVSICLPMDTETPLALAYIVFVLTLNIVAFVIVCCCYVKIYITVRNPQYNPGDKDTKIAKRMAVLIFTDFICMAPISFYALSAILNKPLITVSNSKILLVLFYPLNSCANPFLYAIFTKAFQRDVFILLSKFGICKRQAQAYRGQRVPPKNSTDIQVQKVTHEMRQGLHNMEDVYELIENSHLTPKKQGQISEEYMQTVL
Chain of Luciferin 4-monooxygenase (Photinus pyralis) (P08659 whole entry, looked up): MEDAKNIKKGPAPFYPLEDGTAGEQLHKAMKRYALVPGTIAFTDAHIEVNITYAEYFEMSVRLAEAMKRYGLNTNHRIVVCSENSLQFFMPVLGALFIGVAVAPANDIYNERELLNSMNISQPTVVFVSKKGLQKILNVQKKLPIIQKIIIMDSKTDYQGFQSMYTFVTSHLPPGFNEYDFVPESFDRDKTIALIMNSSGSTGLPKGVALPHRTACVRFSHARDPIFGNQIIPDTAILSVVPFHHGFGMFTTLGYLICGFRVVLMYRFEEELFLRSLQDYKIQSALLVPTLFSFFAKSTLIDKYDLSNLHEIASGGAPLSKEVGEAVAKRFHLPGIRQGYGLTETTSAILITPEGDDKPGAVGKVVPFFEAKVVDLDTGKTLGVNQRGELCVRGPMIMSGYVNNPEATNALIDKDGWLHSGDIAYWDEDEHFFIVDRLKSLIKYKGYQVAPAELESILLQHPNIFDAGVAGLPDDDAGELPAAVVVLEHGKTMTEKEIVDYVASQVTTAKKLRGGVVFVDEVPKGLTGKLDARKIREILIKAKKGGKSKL
Chain of Nuclear receptor subfamily 1 group I member 3 (Homo sapiens) (Q14994 whole entry, looked up): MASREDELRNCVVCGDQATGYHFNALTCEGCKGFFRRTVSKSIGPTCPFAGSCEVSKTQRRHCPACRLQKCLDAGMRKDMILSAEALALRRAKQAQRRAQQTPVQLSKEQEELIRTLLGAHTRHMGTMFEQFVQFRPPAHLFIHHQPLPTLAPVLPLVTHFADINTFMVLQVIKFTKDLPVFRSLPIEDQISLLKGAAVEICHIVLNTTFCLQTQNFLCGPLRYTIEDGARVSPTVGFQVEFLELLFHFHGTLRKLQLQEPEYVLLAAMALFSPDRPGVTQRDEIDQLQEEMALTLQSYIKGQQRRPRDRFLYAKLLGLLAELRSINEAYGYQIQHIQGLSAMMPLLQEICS

As to `O=C1NCN(c2ccccc2)C12CCN(CCCC(c1ccc(F)cc1)c1ccc(F)cc1)CC2`, the Potency entry in assay [1], in assay [5], in assay [6] and in assay [7] was “inactive” in each case. For the same molecule, the Potency in assay [2] was 16.8 µM (active); in assay [3], 13.3 µM (active); in assay [4], 13.3 µM (active); in assay [8], 10.7 µM (active); in assay [9], 49.2 µM (active); in assay [10], 21.1 µM (active). Besides, the Potency in assay [12] is 6.74 µM (active); in assay [13], 19 µM (active); in [14] it was 6.74 µM (active); in [15], 23.9 µM (active). The activity change, positive = activation in [11] was -32.9% [at 42.5 µM].

In the case of `CC1=CP(=O)(c2ccccc2)CC1` (configuration not stated), the Potency entry in assay [1], in [2], in assay [3], in assay [16], in assay [17] and in assay [6] was “inactive” in each case. Also, the Potency result in assay [7], in assay [8], in [18], in assay [10], in assay [12] and in [13] was “inactive” each time. The Potency result in [20], in assay [14] and in assay [15] was “inactive” each time. The call in assay [19] was inactive. Also, the activity change, positive = activation in assay [11] was -5.03%.

For the molecule `CCN(CC)CCOC(=O)C1(C2CCCCC2)CCCCC1`, the Potency result in assay [1], in assay [2], in [3], in assay [4], in assay [8] and in assay [12] was “inactive” each time. The Potency result in assay [20] and in assay [14] was “inactive” in each case. Further, in assay [15], the Potency is 23.9 µM (active).

In the case of `Cc1cccc(Br)c1`, the Potency result in assay [1], in [2], in assay [3], in assay [4], in assay [16] and in [7] was “inactive” each time. Further, the Potency entry in [18], in assay [9], in assay [12], in assay [13], in assay [20] and in [14] was “inactive” in each case. The result in assay [19] was inactive.

In the case of `S=P(N1CC1)(N1CC1)N1CC1`, the Potency entry in assay [1], in assay [2], in assay [3], in assay [5], in [16] and in assay [7] was “inactive” in each case. Further, the Potency result in assay [9], in assay [12], in assay [20], in assay [14] and in assay [15] was “inactive” throughout. The Potency in [17] was 5.74 µM (active). Moreover, the activity change, positive = activation in [11] was -21.7%.

On to `Cc1occc1SSc1ccoc1C`, for which the Potency entry in assay [1], in assay [2], in assay [3], in assay [5], in [7] and in assay [13] was “inactive” throughout. The Potency result in assay [20] and in [14] was “inactive” throughout. Moreover, the outcome in assay [19] was inactive.

For the molecule `O=C1Nc2ccc(Cl)cc2[C@@](C#CC2CC2)(C(F)(F)F)O1`, the Potency entry in [1], in [2], in [3], in [4], in assay [5] and in assay [18] was “inactive” throughout. Besides, the Potency entry in [20] and in [14] was “inactive” in each case. For the same molecule, in [13], the Potency is 23.9 µM (active).

As to `c1cc(OCC2CO2)cc(OCC2CO2)c1` (configuration not stated), the Potency result in assay [1], in [2], in [3], in [5], in [7] and in assay [12] was “inactive” throughout. Also, the Potency entry in assay [20] and in [15] was “inactive” each time. For the same molecule, the Potency in assay [13] is 17.2 µM (active).

As to `O[C@@H](c1cc(C(F)(F)F)nc2c(C(F)(F)F)cccc12)[C@H]1CCCCN1`, the Potency entry in assay [1], in assay [5], in [17], in assay [6], in assay [7] and in [20] was “inactive” throughout. The Potency in assay [2] was 29.8 µM (active); in [3], 29.8 µM (active); in assay [12], 16.9 µM (active); in assay [13], 8.49 µM (active); in assay [15], 23.9 µM (active). Moreover, in assay [19], the outcome was inactive. Also, the activity change, positive = activation in assay [11] was -63.8% [at 42.5 µM].
